Screening results: PubChem, National Center for Advancing Translational Sciences (NCATS)
TRHR PAM = TRH receptor (human) allosteric enhancement | P34981 | TRHR cells, fluo-8 calcium fluorescence, EC20 TRH enhancement | enhancement, % at 2 µM | hit rate 0.66% among 360,000 | AID 493056; in the data active = enhancement above about 30%; also: 0% is about no effect
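TRHR-expressing cells loaded with fluo-8 calcium dye were read kinetically (ex 480/em 530) during compound addition, then stimulated with an EC20 of TRH (10 nM final). Enhancement of the Gq-mediated intracellular calcium response was scored.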
D1 antagonist = human D1 dopamine receptor antagonism; P21728; activity change, negative = inhibition, % at 10 µM; HEK293 TREx D1 cells, calcium flux, dopamine EC80; hits give low values; hit rate 3.2% among 360,000; AID 504652; in the data active = activity change below about -30%; also: % is scaled to controls: 0 for no effect and ±100 for the full control effect
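Tetracycline-induced HEK293 Trex D1 cells, force-coupled to calcium, dye-loaded; compounds added and read 180 s, then EC80 dopamine added and calcium flux tracked kinetically another 180 s.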
USP1-UAF1 inh = inhibitors of human USP1/UAF1 deubiquitinase; Potency, µM (top dose mostly 57.1 µM), for inactives: at the top dose activity change, negative = inhibition, most hits filed as inhibitors; hit rate 0.23% among 390,000; recombinant USP1/UAF1, Ub-Rhodamine cleavage fluorescence; O94782; active = well fitted inhibition curve with a large enough effect; inconclusive = small, poorly fitted or top-dose-only effect; inactive = no such curve, though single readings can be large or run the other way; also: potency is read from the fitted curve at half-maximal effect; % is scaled to controls: 0 for no effect and ±100 for the full control effect; nearly all actives have a fitted effect of over 60% in size
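In this screen, compounds sit with the deubiquitinase complex (1nM) for 15 min at room temperature before Ub-Rho is added at 150nM final. Fluorescence rise is then followed for 6 reads every 60 seconds.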
D1 PAM = potentiators of human D1 dopamine receptor. P21728. HEK293 TREx D1 cells, calcium flux, dopamine EC20 potentiation. potentiation, % at 10 µM. hit rate 0.036% among 360,000; in the data active = potentiation above about 30%; also: 0% is about no effect
D1 ag = agonists of human D1 dopamine receptor; P21728; hit rate 1% among 360,000; activation, % at 2 µM; AID 504660; HEK293 T-REx D1 cells, calcium flux, agonist mode; also: 0% is about no effect
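Inducible HEK293 T-REx D1 cells, force-coupled to calcium signalling, were plated at 4000 cells/well with tetracycline and held overnight at 30 C. After no-wash calcium dye loading, compound-evoked calcium rise over 180 s flagged agonists.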
TRHR agonist = activates the human TRH receptor; P34981; TRHR cells, calcium flux fluo-8, FDSS agonist mode; activation, % at 2 µM; hit rate 0.18% among 360,000; AID 493084; also: 0% is about no effect
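Fluo-8-loaded TRHR cells; 10 s baseline, compound added, kinetic Ca2+ fluorescence read 1/s, agonist mode.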
An asterisk follows results filed as active; ? = inconclusive; . = not tested or not shown; ! = not confirmed by another sample. Compounds with a hit are over-represented: about 4.4% of the library has one in this group of screens. Rule as the data show it, unless noted: active = activation above about 30%; inactive = the rest.

SMILES | TRHR PAM | D1 antagonist | USP1-UAF1 inh | D1 PAM | D1 ag | TRHR agonist
COc1ccc(N(CC(=O)NCc2ccc(C)cc2)S(=O)(=O)c2c(C)[nH]c(=O)[nH]c2=O)cc1 | -7 | -35*! | -14% | -7 | -1 | 6
Cc1oc(-c2ccc(C(=O)NC(C)c3ccccc3)cc2)nc1CS(=O)(=O)c1ccccc1 (configuration not stated) | 5 | -4 | -2% | -1 | -1 | 1
CCCN1CCC2(CC1)NC(C(=O)O)Cc1c2[nH]c2ccccc12 (configuration not stated) | 8 | -4 | -8% | 3 | 8 | -1
Cc1ccccc1OCC(=O)NNC(=O)CCc1ccccc1 | 32* | 6 | -17% | 1 | 1 | 0
Cc1cc2[nH]c(=O)c(=O)[nH]c2cc1S(=O)(=O)N1CCN(c2cccc(Cl)c2)CC1 | -2 | -9 | -9% | 0 | 3 | 0
CCOC(=O)C1=C(COC(=O)c2ncc(Cl)c(Cl)c2Cl)NC(=O)NC1C (configuration not stated) | -5 | -49* | -22% | -4 | -2 | 0
COc1cccc(CC2CC(=O)N(CCc3ccc4c(c3)OCO4)C2=O)c1 (configuration not stated) | 13 | -22 | -12% | -5 | 34* | 0
COc1ccc(CCNC(=O)CSc2nc(O)c(CCC(C)C)c(=O)[nH]2)cc1OC | 2 | 2 | -9% | -11 | 0 | 0
CCc1ccc(OCCCC(=O)Nc2nccs2)cc1 | 2 | -30* | -23% | -1 | 8 | 0
O=C(Nc1ccc(CN2CCS(=O)(=O)CC2)cc1)c1ccc(C(F)(F)F)cc1 | -5 | -46* | -7% | -13 | 14 | -1
CCOc1ccccc1NC(=O)C(Cc1ccccc1)NS(=O)(=O)c1ccc(Br)s1 (configuration not stated) | 0 | 12 | -6% | -2 | -2 | -1
CCOc1ccccc1NS(=O)(=O)c1ccc(-c2cnc(C3CC3)o2)cc1 | -5 | -38*! | ? | -2 | 18 | 0
COc1ccc(S(=O)(=O)N2CCN(Cc3nc4ccc(C)cc4o3)CC2)cc1Cl | 3 | -3 | -1% | 2 | 15 | -1
O=C1C2CCCCC2C(=O)N1c1ccc(S(=O)(=O)Nc2ncccn2)cc1 (configuration not stated) | -2 | 14 | 0% | -11 | 0 | 1
Cc1c(C(=O)N2CCC(C)CC2)c(S(=O)(=O)Nc2ccc(OC(F)(F)F)cc2)c(C)n1C | -2 | 0 | -2% | 1 | -2 | 0
CCc1cccc(NC(=O)Cn2nc(-c3cc(C)ccc3C)ccc2=O)c1 | -2 | 8 | -21% | 1 | 6 | 0
CCOc1ccccc1C1C(C(=O)Nc2ccccc2)=C(C)Nc2nc(SCC(=O)c3ccc(C)cc3)nn21 (configuration not stated) | 1 | 7 | -5% | -2 | 2 | 1
CN(C)CCCN(C(=O)c1ccco1)c1nc(-c2ccc(Cl)cc2)cs1 | 1 | -42* | -13% | -6 | 33* | 0
Cc1ccc(-c2csc(N(CCCN(C)C)C(=O)c3ccco3)n2)cc1 | 4 | -1 | -11% | 0 | 1 | 0
O=C(COC(=O)c1cnccn1)Nc1ncc(Cl)cc1Cl | -3 | 6 | ? | -2 | 4 | 0
CC(=O)Nc1ccc(C(=O)Nc2ccc(S(=O)(=O)N3CCOCC3)cc2)cc1 | -1 | -2 | -10% | -8 | 2 | 2
NC(=O)CC(c1ccccc1)c1ccc2c(c1)OCO2 (configuration not stated) | 33* | 0 | -8% | 0 | 2 | 0
COc1cc(OC)cc(C(=O)Nc2cccc(-c3cn4ccsc4n3)c2)c1 | -1 | -7 | -15% | -2 | 1 | -1
COCc1cc(C)nc(SCc2ccc([N+](=O)[O-])cc2)c1C#N | 3 | 0 | -25% | 44* | 8 | 0
NC(=O)C1CCN(C2=C(Cl)C(=O)c3ccccc3C2=O)CC1 | 12 | 1 | 32µM* | -2 | 4 | 0
CC(C)(C)/C(Cn1cncn1)=N\OC(=O)Nc1ccc(Cl)cc1 | -5 | -55* | -18% | -7 | 5 | 0
Cc1ccccc1/C=C/C1=NCCN1 | -5 | -43* | -14% | -7 | 0 | 2
